Screening data from PubChem BioAssay.
Shown are actives, neighbours in structure and some others; about 13% of the full set was active somewhere.
Shiga toxin inh – A qHTS for Small Molecule Inhibitors of Shiga Toxin. Vero cells, Shiga toxin protein synthesis inhibition reporter. inhibition, % at 38.7 µM. 9.2% of 290,000 active; in the data active means inhibition mostly above about 28%, no sharp cut-off; inactive means mostly below about 43%; further: 0% is about no effect
MARV entry inh – qHTS for inhibitors of binding or entry into cells for Marburg Virus; Marburg virus pseudotyped entry inhibition, cell reporter; Potency, µM (highest dose often 37.8 µM), inactives show top-dose activity change, negative = inhibition, most hits filed as inhibitors; 1.8% of 300,000 active; AID 540276, 2011; calls by dose curve; tested in HEK293 cells; further: potency means the concentration at half of the fitted maximal effect; on the % scale 0 is the no-effect control and ±100 the full control effect
CHX counter – Cycloheximide Counterscreen for Small Molecule Inhibitors of Shiga Toxin | cell reporter, cycloheximide protein synthesis inhibition counterscreen | max response, % | 12% of 300,000 active | AID 2314, 2010; in the data active means max response mostly above about 13%, no sharp cut-off; inactive means mostly below about 14%; further: read at 38.3 µM for the half of the compounds with a filed dose; 0% is about no effect
HCV inhibitor – qHTS Assay for Inhibitors of Hepatitis C Virus (HCV); Huh7.5.1 HCVcc-Cre infection, luciferase reporter, 44 h; Potency, µM (highest dose often 41.8 µM), without a hit: at the top dose activity change, negative = inhibition, usual class: inhibitors; 3.4% of 340,000 active; AID 651820, 2012; active means well fitted inhibition curve with a large enough effect; inconclusive means small, poorly fitted or top-dose-only effect, or another doubt; inactive means no such curve, though single readings can be large or run the other way; further: potency means the concentration at half of the fitted maximal effect; on the % scale 0 is the no-effect control and ±100 the full control effect
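Antiviral activity was scored by luciferase reporter output from cells infected with HCVcc-Cre (~0.5 moi) in presence of compound, 44 h infection period, cells seeded 1,000/well 4 h prior.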
FMDV antiviral – High Throughput Screening for Foot and Mouth Disease Virus Antivirals; FMDV antiviral cell-based qHTS; Potency, µM (doses to about 57.9 µM), without a hit: top-dose activity change, negative = inhibition, actives largely listed as inhibitors; 1.2% of 410,000 active; calls by dose curve; tested in HEK293T cells; further: read-out not given here; potency means the concentration at half of the fitted maximal effect; on the % scale 0 is the no-effect control and ±100 the full control effect; nearly all actives have a fitted effect of over 45% in size
LASV entry inh – qHTS for Inhibitors of binding or entry into cells for Lassa Virus; Potency, µM (highest dose often 37.9 µM), without a hit: top-dose activity change, negative = inhibition, actives largely listed as inhibitors; Lassa virus pseudotype entry inhibition, cell reporter; 1.2% of 300,000 active; calls by dose curve; tested in HEK293 cells; further: potency means the concentration at half of the fitted maximal effect; on the % scale 0 is the no-effect control and ±100 the full control effect; nearly all actives have a fitted effect of over 50% in size
An asterisk follows results filed as active; ? = inconclusive; . = no result given; [ ] = remark or other dose.

SMILES	Shiga toxin inh	MARV entry inh	CHX counter	HCV inhibitor	FMDV antiviral	LASV entry inh
Cc1ccc(S(=O)(=O)C2CS(=O)(=O)CC2O)cc1 (stereo not given)	12	19%	-6	13%	.	7%
Cc1nc(Nc2ccccc2)sc1C(=O)Nc1ccccc1	59*	?	39*	?	24%	?
O=C(O)c1ccc(N/N=C/c2ccc3nccnc3c2)cc1	-23	.	-6	21%	7.1µM*	.
CCOC(=O)C1(Cc2cccc(OC)c2)CCCN(C(=O)c2ccccc2C)C1 (stereo not given)	116*	-15%[46.1 µM]	59*	-8%	23%	16%
Cc1ccc(-c2nnc(N(C)C(=O)c3cccnc3)s2)cn1	16	10%[46.1 µM]	10	-9%	35%	17%
Cc1ccc(C)c(NC(=O)c2cc3ccccn3n2)c1	99*	.	27*	9%	35%	.
Cc1c(Cl)cnc(NC(=O)CSc2nnc3ccccn23)c1Cl	84*	2%	22*	4%	53%	?
Cn1c(CCNC(=O)c2cc(COc3ccc(F)c(F)c3)on2)nc2ccccc21	73*	11%[46.1 µM]	16	-27%	8%	0%
O=C(c1ccc2c(=O)n(-c3ccccc3)c(=S)[nH]c2c1)N1CCN(c2ccccc2)CC1	.	.	.	11µM*	?	.
CCOC(=O)c1cccc(Nc2nc(-c3cccnc3)nc3ccccc23)c1	-11	?	-2	?	28µM*	?
COc1ccc(NC2=NC(C)(CO)CS2)cc1 (stereo not given)	40	.	14*	7%	50%	.
Fc1cccc(Cl)c1C1Nc2cccc3cccc(c23)N1	34	.	24*	-14%	-14%	.
COc1cc(NC(=O)CCc2c(C)nc3cc(-c4ccccc4)nn3c2C)cc(OC)c1OC	.	-12%[46.1 µM]	.	.	-22%	14%[46.1 µM]
Cc1ccc(Cl)cc1N1CCN(C(=O)CCc2nnc3n(C)c(=O)c4ccccc4n23)CC1	.	13%[46.1 µM]	.	.	-13%	.
CCc1nnc(NC(=O)CSc2nnc(CNc3ccc(F)cc3)n2C2CCCCC2)s1	29	-2%	4	7%	-16%	-2%
Cc1ccc(C)c(OCCCC(=O)N2CCOCC2)c1	44*	10%	27*	12%	13%	2%
CCc1nc(SCc2cccnc2)c(C#N)cc1C	12	3%	0	-8%	-5%	1%
COc1cccc(N2CCN(c3ccc4nnc(CCC(=O)Nc5cc(C)ccn5)n4n3)CC2)c1	0	.	1	-2%	-16%	.
CC(C)(C)c1ccc(C(=O)NC(=S)NNC(=O)COc2ccccc2)cc1	61	.	17*	?	4%	.
O=C(/C=C/c1ccco1)N1CCN(S(=O)(=O)c2cccs2)CC1	15	0%[46.1 µM]	-2	-7%	-26%	6%
BrC(=C\c1ccccc1)/C=N/Nc1nc2ccccc2[nH]1	104*	?	75*	?	6%	?
Cc1csc(NC(=O)C(CC(C)C)NS(=O)(=O)c2ccc3c(c2)oc(=O)n3C)n1 (stereo not given)	65	5%	20	-6%	0%	.
Cc1noc(/C=C/c2ccco2)c1S(=O)(=O)N1CCC(C(=O)Nc2ccc(F)c(Cl)c2)CC1	.	0%[46.1 µM]	.	.	?	-12%[46.1 µM]
COc1ccc(CC(=O)NCC(c2cccs2)S(=O)(=O)c2ccc(C)cc2)cc1 (stereo not given)	.	.	.	.	-11%	-27%[46.1 µM]
O=C(c1ccccc1)c1ccccc1N1C(=O)C=CC1=O	17	?	10	?	?	?
SMILES	Shiga toxin inh	MARV entry inh	CHX counter	HCV inhibitor	FMDV antiviral	LASV entry inh
COc1cc([N+](=O)[O-])ccc1NC(=O)NN1CCN(C)CC1	-21	.	2	-2%	-17%	.
O=[N+]([O-])c1cc(C(F)(F)F)cc([N+](=O)[O-])c1Sc1n[nH]c(C(F)(F)F)n1	18	1%[46.1 µM]	5	15%	6.3µM*	27%[46.1 µM]
C#CCOCCOCCOCCNc1nc(N2CCN(C(=O)CCCCCCCCCCNC(=O)Cn3cc(C[C@@H](C)O)nn3)CC2)nc(N2CCN(C(=O)CCCCCCCCCCNC(=O)[C@@H](CCSC)n3cc(CCO)nn3)CC2)n1	.	.	.	-13%	-25%	.
Cc1ccccc1NC(=O)c1sc2nc3n(c(=O)c2c1C)CCC3	.	.	.	.	10%	10%[46.1 µM]
c1ccc(CC2CCN(c3ncnc4sccc34)CC2)cc1	41	-13%[46.1 µM]	13*	4µM*	?	-8%[46.1 µM]
CC(C)C(=O)Nc1ccc(NC(=O)c2ccco2)cn1	14	3%	23*	1%	53%	-22%
